# Efflux pump mplx = antifungal efflux pump inhibition, Nile Red retention; inhibition, % at 10 µM; AID 485275; S. cerevisiae Candida pump triplex; actives 0.44% (n = 330,000);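 active = plate passing quality check with inhibition over a set limit, or well fluorescence over plate mean plus 4 SD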;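 note: Nile Red retained in pooled yeast measured as flow cytometry median fluorescence; higher means more Nile Red kept so more efflux inhibition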
# GRK2 aptamer HTS = blocks RNA aptamer binding to human GRK2. P25098. bead flow cytometry, FAM-aptamer displacement from GRK2. inhibition of aptamer binding, % at 10 µM. actives 0.59% (n = 330,000);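 active = inhibition of aptamer binding above 40%, roughly 3 SD of noise, on plates passing a quality check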;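 note: median bead fluorescence of bound FAM aptamer so fluorescent compounds give negative values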
# Target sequence (P25098 whole entry, looked up): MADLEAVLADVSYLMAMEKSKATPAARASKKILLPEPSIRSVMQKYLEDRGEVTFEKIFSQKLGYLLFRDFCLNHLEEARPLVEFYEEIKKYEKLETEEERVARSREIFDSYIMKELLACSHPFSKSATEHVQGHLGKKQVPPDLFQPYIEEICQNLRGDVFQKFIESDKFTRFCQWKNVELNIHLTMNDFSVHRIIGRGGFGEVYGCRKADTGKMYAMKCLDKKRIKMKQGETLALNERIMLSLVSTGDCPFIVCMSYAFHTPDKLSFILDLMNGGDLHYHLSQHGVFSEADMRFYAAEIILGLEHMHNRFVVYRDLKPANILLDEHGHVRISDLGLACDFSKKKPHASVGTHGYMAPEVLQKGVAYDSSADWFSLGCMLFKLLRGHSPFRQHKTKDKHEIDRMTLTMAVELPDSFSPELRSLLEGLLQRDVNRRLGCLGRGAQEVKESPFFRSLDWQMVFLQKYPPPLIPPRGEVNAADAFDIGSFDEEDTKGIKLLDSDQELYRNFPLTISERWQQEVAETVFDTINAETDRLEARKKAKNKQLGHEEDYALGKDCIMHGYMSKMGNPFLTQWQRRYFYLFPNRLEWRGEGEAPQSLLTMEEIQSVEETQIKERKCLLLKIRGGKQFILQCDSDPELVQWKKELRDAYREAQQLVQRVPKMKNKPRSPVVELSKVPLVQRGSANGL
# Yeast superoxide = lowers age-related superoxide in aged yeast cells | S. cerevisiae aged cells, superoxide DHE fluorescence; hits give low values | superoxide response (% of plate mean), % at 10 µM | AID 2690 | actives 0.18% (n = 330,000);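 active = superoxide response under a set limit, about three screen SD below normal, cut at about 65% in these data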;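 note: yeast aged for seven days with compound at 30 °C before DHE staining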
# ATG4B inhibitor = blocks human ATG4B protease cleavage of LC3 substrate; actives 0.51% (n = 340,000); ATG4B cleavage of LC3-PLA2, NBD-HPC fluorescence, 1 h; inhibition, % at 8.33 µM; in the data active = inhibition above about 40%
# Yeast cmpd fluor = compound fluorescence in yeast efflux pump counter-screen; shares compounds with Efflux pump mplx; S. cerevisiae AD/pABC3, flow cytometry; fluorescence ratio to DMSO, % at 10 µM; actives 4% (n = 1,700); AID 588517;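 active = fluorescence ratio to DMSO above its plate's cutoff, the plate mean ratio plus 5 SD, cut at about 210% in these data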;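 note: unstained yeast with no Nile Red so the signal is compound autofluorescence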
# Mdr1 pump inh = blocks the Candida albicans Mdr1 efflux pump in yeast; shares compounds with Efflux pump mplx; S. cerevisiae AD/CaMDR1, Nile Red efflux, flow cytometry; inhibition, % at 10 µM; actives 1% (n = 1,700); AID 588518; in the data active = inhibition above about 26%;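 note: higher means more Nile Red retained so more efflux inhibition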
# CaCdr2 efflux inh = inhibitors of Candida albicans Cdr2 efflux pump | shares compounds with Efflux pump mplx | S. cerevisiae AD/CaCDR2, Nile Red retention, flow cytometry | Nile Red retention ratio vs DMSO, % at 10 µM | actives 4% (n = 1,700) | AID 588520; in the data active = Nile Red retention ratio vs DMSO above about 190%;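 note: higher ratio means more blocking of Cdr2 efflux of the dye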
# CaCdr1 efflux inh = Candida Cdr1 efflux pump inhibition | shares compounds with Efflux pump mplx | S. cerevisiae AD/CaCDR1, Nile Red efflux, flow cytometry | inhibition, % at 10 µM | actives 1% (n = 1,700) | AID 588522;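 active = inhibition above the screen-wide mean plus twice its standard deviation, cut at about 32% in these data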
# A number is an active result; . = inactive; / = no result given; + = active, no number. Rows were chosen to be rich in hits. Some 1.6% of all compounds tested hit in one or more screens of this group.
SMILES,Efflux pump mplx,GRK2 aptamer HTS,Yeast superoxide,ATG4B inhibitor,Yeast cmpd fluor,Mdr1 pump inh,CaCdr2 efflux inh,CaCdr1 efflux inh
CCOc1ccc(/C(O)=C2/C(=O)C(=O)N(CCN(C)C)C2c2ccccc2)cc1Cl (configuration not stated),8.9,.,.,.,.,.,.,.
COc1cc(OC)cc(-c2sc3ccc(OC)cc3c2-c2ccc(OCCN3CCCCC3)cc2)c1,+,.,.,.,.,70,/,103
COC(=O)c1[nH]c2cc(OC)c(OC)cc2c1/C=N/Nc1ccccc1,.,.,.,.,/,/,/,/
Cn1c(SCC(=O)Nc2ccc3nc(SCC(=O)NC4CC4)sc3c2)nnc1-c1ccccc1,1.1,.,.,.,.,.,.,.
Fc1ccccc1CSc1nnc(-c2cnccn2)n1Cc1ccco1,.,.,.,.,/,/,/,/
COCCNC(=O)/C(C#N)=C/C(C)=C/c1ccccc1,16.6,.,.,.,.,.,.,.
O=C(NNc1nccc(C(F)(F)F)n1)Nc1cccc(Cl)c1,.,.,.,.,/,/,/,/
COc1ccc(OCCSc2nnc(CCNC(=O)c3ccc(Cl)c(Cl)c3)n2C)cc1,.,.,.,.,/,/,/,/
Cc1cc(C)c(OCC(=O)Nc2nc(-c3ccccn3)cs2)c(C)c1,0.6,.,.,.,.,.,.,.
O=C1/C(=C/c2cccnc2)CC/C1=C\c1cccnc1,.,/,.,.,/,/,/,/
CCOc1ccc(NC(=S)NC(=O)/C=C/c2ccco2)cc1,.,.,.,.,/,/,/,/
Cc1ccc(N2C(=O)c3ccccc3NC2(C(=O)O)c2ccccc2)cc1Cl (configuration not stated),.,.,.,.,/,/,/,/
O=C(NCc1ccco1)C1CCCN(S(=O)(=O)c2ccc(-n3cnnn3)cc2)C1 (configuration not stated),.,.,.,.,/,/,/,/
Cc1ccc2nc(NC(=O)CSc3nc4ccccc4o3)sc2c1,0.6,.,.,.,.,.,.,.
CCSc1nc2c(c(=O)[nH]1)C(c1ccncc1)C(C(=O)OC(C)C)=C(C)N2 (configuration not stated),0.4,.,.,.,.,.,.,.
COc1ccc(S(=O)(=O)N/N=C(/C)c2ccncc2)cc1,5.7,.,.,.,.,.,.,.
O=C1NC(=O)C(=Cc2ccc(Cl)cc2Cl)S1,/,/,/,.,/,/,/,/
COC(=O)c1sc2cc(C(F)(F)F)cnc2c1-c1cccnc1,.,.,.,.,/,/,/,/
CCOc1ccccc1NC(=O)c1ccc(OCC)c([N+](=O)[O-])c1,.,.,.,.,/,/,/,/
COc1ccc(CCNC(N)=S)cc1OC,.,.,.,.,/,/,/,/
CN(C)c1ccc(/C=C2\N=C(C(C)(C)C)OC2=O)cc1,.,.,.,.,/,/,/,/
COc1ccc(C(=O)CC(=O)C(=O)Nc2ccc(Cl)cc2)cc1,1.4,.,.,.,.,.,.,.
Cc1cccc2cc(CN(Cc3cccs3)C(=S)NCC3CCCO3)c(=O)[nH]c12 (configuration not stated),.,.,.,.,/,/,/,/
O=[N+]([O-])c1ccc(Oc2cccc3cccnc23)c([N+](=O)[O-])c1,0.9,.,.,.,.,.,.,.
CCCSc1nnc(NC(=O)Nc2ccccc2)s1,15.2,.,.,.,.,.,.,.
SMILES,Efflux pump mplx,GRK2 aptamer HTS,Yeast superoxide,ATG4B inhibitor,Yeast cmpd fluor,Mdr1 pump inh,CaCdr2 efflux inh,CaCdr1 efflux inh
Cc1ccc(/C=C/c2ccc(N(C)C)cc2)[n+](C)c1,4.4,.,.,.,+,34.5,.,.
COc1ccc(NC(=O)C(NC(=O)c2ccc(C)cc2)c2ccccc2)cc1 (configuration not stated),0.3,.,.,.,.,.,.,.
COc1ccccc1C(=O)N(NC(=O)Oc1ccccc1)C(C)(C)C,5.8,.,.,.,.,.,.,.
O=C(CSc1nc2c(sc3ccccc32)c(=O)n1CCc1ccccc1)NCc1ccco1,1.5,.,.,.,.,.,.,.
Cc1cccn2c(=O)c3cc(S(=O)(=O)c4ccc(F)cc4)c(=N)n(Cc4ccco4)c3nc12,0.6,.,.,.,.,.,.,.
O=C(NC1CCCCC1)C(c1ccccn1)N(C(=O)c1csnn1)C1CCCCC1 (configuration not stated),.,.,.,.,/,/,/,/
C[C@H](NC(=O)c1ccco1)C(=O)N1CCCC1,.,.,.,.,/,/,/,/
Cc1cc(O)c(C(C)C)cc1C1(c2cc(C(C)C)c(O)cc2C)OC(=O)c2ccccc21,1.2,.,.,.,.,.,.,.
O=C(c1cccc([N+](=O)[O-])c1)N1CCCC(C(=O)N2CCN(c3ccccc3)CC2)C1 (configuration not stated),.,.,.,.,/,/,/,/
C/C(Cl)=C\C[N+](C)(C)CC(=O)OCCc1ccccc1,0.5,.,.,.,.,.,.,.
Cc1csc(=O)n1CC(=O)OCC(=O)Nc1ccc(Cl)cc1F,.,.,.,.,/,/,/,/
CN1CCN(S(=O)(=O)c2cccc(C(=O)NCc3ccc(Cl)cc3)c2)CC1,.,.,.,.,/,/,/,/
Cc1ccc(-n2nc3c(=O)n(CCCC(=O)NCc4ccc(C)o4)nc(C)c3c2C)cc1,.,.,.,.,.,.,.,.
Cc1cccc(NC(=O)c2nc[nH]c2C(=O)N[C@H](C)c2ccccc2)c1,0.9,.,.,.,.,.,.,.
O=C(Nc1cccnc1)C1CCCN(c2ncnc3c2nc2n3CCCCC2)C1 (configuration not stated),.,.,.,.,/,/,/,/
COc1cc(C(C2=C(O)CC(C)(C)CC2=O)C2C(=O)CC(C)(C)CC2=O)cc(OC)c1OC (configuration not stated),.,.,.,.,/,/,/,/
C[C@H](N)C(=O)N1CCC(C(=O)N[C@@H](Cc2ccccc2)C(=O)Nc2ccc(F)cc2)CC1,.,.,.,.,/,/,/,/
Cc1cccc(OCC(=O)OC(C)CN2CCCCC2)c1 (configuration not stated),.,.,.,.,/,/,/,/
O=S1(=O)c2c(F)cccc2O[C@@H](COCc2ccccc2)CN1CCc1ccc(F)cc1,/,/,/,.,/,/,/,/
COc1ccc(C(C)NC(=S)NCc2ccc(F)cc2)cc1 (configuration not stated),.,.,.,.,/,/,/,/
O=C(CN1C(=O)CCSc2ccccc21)Nc1ccc2c(c1)OCCO2,.,.,.,.,/,/,/,/
COc1ccc(OCCSc2nnc(CCNC(=O)c3ccc(OC)cc3)n2C)cc1,23.7,.,.,.,.,.,.,.
CC(CCc1ccccc1)NC(=O)c1ccc(NC(=O)c2cccc(Br)c2)cc1 (configuration not stated),6.5,.,.,.,.,.,.,.
O=C(Nc1ccccc1)Nc1cccc(C(F)(F)F)c1,.,.,.,.,/,/,/,/
CCCCn1c(N)c(N(CC(C)C)C(=O)CN2C(=O)NC3(CC(C)CC(C)(C)C3)C2=O)c(=O)[nH]c1=O (configuration not stated),0.9,.,.,.,.,.,.,.
COc1cccc2sc(Nc3nnc(-c4cccs4)o3)nc12,0.7,.,.,.,.,.,.,.

# High-throughput results (PubChem)
